Structures can show the parent of a compound that is named as a salt.
Key:
Details in all cases: compound concentration in added solution (µM; 5 µl added to 20 µl cells): 10; 18 h
[1] = tested on: A431; assay: LBPA endosome anti-LBPA integrated intensity (sum per cell), Z-score; higher = more LBPA staining
In short: (§1)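 In duplicate 384-well imaging plates, 3,500 HeLa MZ or A431 cells in 20 µl per well were seeded onto 5 µl of 10 µM compound solution. The cells were incubated for 18 h, fixed in 4% PFA and stained with 6C4 anti-LBPA antibody, filipin, propidium iodide and CellTracker green before four 20× images were acquired per well. Values are AcuityXpress-normalised Z-scores of per-cell integrated LBPA or filipin intensity, obtained by MetaXpress segmentation over the whole cell or in LBPA endosomes.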

[2] = tested on: HeLa MZ; assay: as above
In short: as §1

[3] = tested on: A431; assay: whole-cell filipin (free cholesterol) integrated intensity, Z-score; higher = more cholesterol staining
In short: as §1

[4] = tested on: HeLa MZ; assay: as above
In short: as §1

[5] = tested on: A431; assay: filipin (cholesterol) integrated intensity within LBPA endosomes, Z-score; higher = more cholesterol in LBPA endosomes
In short: as §1

[6] = tested on: HeLa MZ; assay: as above
In short: as §1

SMILES	LBPA endosome anti-LBPA integrated intensity (z-score) [1]	LBPA endosome anti-LBPA integrated intensity (z-score) [2]	whole-cell filipin (z-score) [3]	whole-cell filipin (z-score) [4]	filipin (z-score) [5]	filipin (z-score) [6]
C[C@]12C[C@H]3S[C@H]3C[C@@H]1CC[C@@H]1[C@@H]2CC[C@]2(C)[C@@H](O)CC[C@@H]12 [Epitiostanol]	-0.387	0.565	0.372	0.761	-0.364	-0.401
CN1[C@@H]2CC[C@H]1C[C@@H](OC1c3ccccc3CCc3ccccc31)C2 [Deptropine citrate]	3.21	1.46	1.8	-0.333	2.68	1.23
CC(C)[N+](C)(CCC(C(N)=O)(c1ccccc1)c1ccccc1)C(C)C [Isopropamide iodide]	-0.212	0.0469	0.00888	-0.577	-0.389	-0.451
CN1C[C@H](CNC(=O)OCc2ccccc2)C[C@@H]2c3cccc4c3c(cn4C)C[C@H]21 [Metergoline]	3.11	1.47	1.11	1.28	4.03	4.18
CCC1(c2ccc(N)cc2)CCC(=O)NC1=O (centres undefined) [Glutethimide, para-amino]	-0.66	-1.41	-1.07	-1	-0.544	-0.691
O=c1[nH]c2ccccc2n1C1CCN(CCCC(c2ccc(F)cc2)c2ccc(F)cc2)CC1 [Pimozide]	0.798	0.814	0.271	-0.393	0.65	0.34
O=P1(NCCCl)OCCCN1CCCl (centres undefined) [Ifosfamide]	-0.43	-0.294	0.0112	-0.489	-0.396	-0.611
C=C(C)[C@@H]1[C@H]2OC(=O)[C@@H]1[C@]1(O)C[C@H]3O[C@]34C(=O)O[C@H]2[C@]14C [Picrotoxinin]	-0.582	-0.88	-0.718	-0.469	-0.448	-0.32
CCN[C@@H](C)Cc1cccc(C(F)(F)F)c1 [Dexfenfluramine hydrochloride]	-0.18	-0.965	-0.95	-0.721	-0.444	-0.703
CC[C@@H](C(N)=O)N1CCCC1=O [Levetiracetam]	-0.634	-1.5	-0.363	0.0516	-0.585	-0.523
CCNC1(c2cccs2)CCCCC1=O (centres undefined) [Tiletamine hydrochloride]	-0.499	-0.0498	-0.0108	-0.435	-0.475	-0.463
C=C1C[C@@H]2[C@H](CC[C@]3(C)C(=O)CC[C@@H]23)[C@@]2(C)C=CC(=O)C=C12 [Exemestane]	-0.59	0.401	-0.0622	-0.2	-0.537	-0.552
CN1C[C@H](C(=O)N[C@]2(C)O[C@@]3(O)[C@@H]4CCCN4C(=O)[C@H](Cc4ccccc4)N3C2=O)C[C@@H]2c3cccc4[nH]cc(c34)C[C@H]21 [Dihydroergotamine tartrate]	2.74	2.55	1.06	0.225	1.48	1.1
O=C(CCCN1CCC(n2c(=O)[nH]c3ccccc32)CC1)c1ccc(F)cc1 [Benperidol]	2.05	1.55	2.2	1.83	2.28	1.91
CC(=O)OC1CN2CCC1CC2 (centres undefined) [Aceclidine Hydrochloride]	-0.622	-1.07	-0.642	0.0664	-0.61	-0.54
COP(=O)(OC)C(O)C(Cl)(Cl)Cl (centres undefined) [Trichlorfon]	-0.479	-0.711	-1.16	-1.48	-0.56	-0.592
CCN(C(C)=O)c1cccc(-c2ccnc3c(C#N)cnn23)c1 [Zaleplon]	-0.486	-0.0487	-0.573	-0.909	-0.493	-0.507
CC(C)c1cccc(C(C)C)c1O [Propofol]	-0.483	-0.0677	-0.406	-0.391	-0.506	-0.548
CC(=O)NC1CCSC1=O (racemic) [N-Acetyl-DL-homocysteine Thiolactone]	-0.475	-0.898	-0.462	-0.0159	-0.405	-0.461
C[N+]1(C)[C@@H]2CC[C@H]1C[C@@H](OC(=O)C(CO)c1ccccc1)C2 (some centres undefined) [Methylatropine nitrate]	-0.382	0.224	-0.241	0.542	-0.375	-0.173
CCN(CC)C(C)C(=O)c1ccccc1 (centres undefined) [Amfepramone hydrochloride]	-0.552	0.252	-0.82	-0.758	-0.654	-0.615
CC(C)N(CCC(C(N)=O)(c1ccccc1)c1ccccn1)C(C)C (centres undefined) [Disopyramide]	-0.423	0.142	-0.822	-0.537	-0.461	-0.294
C[C@]12CC[C@H](O)C[C@@H]1CC[C@@H]1[C@@H]2CC[C@]2(C)C(=O)CC[C@@H]12 [Epiandrosterone]	1.56	0.767	2.3	2.67	2.15	1.85
C[C@]12N[C@H](Cc3ccccc31)c1ccccc12 [Dizocilpine maleate]	-0.337	0.113	-0.302	-0.304	-0.361	-0.275
O=[N+]([O-])O[C@H]1CO[C@H]2[C@@H]1OC[C@H]2O[N+](=O)[O-] [Isosorbide dinitrate]	-0.547	-1	-0.426	-0.655	-0.496	-0.471

SMILES	LBPA endosome anti-LBPA integrated intensity (z-score) [1]	LBPA endosome anti-LBPA integrated intensity (z-score) [2]	whole-cell filipin (z-score) [3]	whole-cell filipin (z-score) [4]	filipin (z-score) [5]	filipin (z-score) [6]
NCC(O)c1ccc(O)cc1 (racemic) [(+,-)-Octopamine hydrochloride]	-0.262	0.0629	-0.464	-0.485	-0.407	-0.291
OC(c1ccccc1)(c1ccccc1)C1CCNCC1 [Azacyclonol]	-0.397	-0.253	-0.445	-0.666	-0.198	0.228
c1ccc2nc(N3CCNCC3)ccc2c1 [Quipazine dimaleate salt]	-0.64	0.00535	-0.594	-0.241	-0.575	-0.45
NCC1(CC(=O)O)CCCCC1 [Gabapentin]	-0.54	-0.377	-0.349	-0.476	-0.52	-0.627
C#CCN(C)[C@H](C)Cc1ccccc1 [Selegiline hydrochloride]	-0.688	-1.62	-0.708	-0.332	-0.535	-0.657
Cc1cc(C(C#N)c2ccc(Cl)cc2)c(Cl)cc1NC(=O)c1cc(I)cc(I)c1O (centres undefined) [Closantel]	-0.54	-1	-0.93	-0.632	-0.512	-0.663
NCC(CC(=O)O)c1ccc(Cl)cc1 (racemic) [Baclofen (R,S)]	-0.529	-1.07	-1.03	-0.783	-0.513	-0.613
CCCN1C[C@H](CSC)C[C@@H]2c3cccc4[nH]cc(c34)C[C@H]21 [Pergolide mesylate]	2.35	1.89	-0.261	-0.788	0.495	0.499
CCNCC(O)c1cccc(O)c1 (centres undefined) [Etilefrine hydrochloride]	-0.181	-0.0522	0.485	-0.0907	-0.374	-0.466
Oc1cc(Cl)ccc1Oc1ccc(Cl)cc1Cl [Triclosan]	-0.463	0.177	-0.0345	3.99	-0.336	-0.129
C=CCN1CC[C@]23c4c5ccc(O)c4O[C@H]2C(=O)CC[C@@]3(O)[C@H]1C5 [Naloxone hydrochloride]	-0.497	-0.128	-0.72	-1.07	-0.454	-0.503
O=C([O-])c1ccccc1-c1c2cc(Br)c(=O)cc-2oc2[c]([Hg+])c([O-])c(Br)cc12.[Na+].[Na+].[OH-] [Merbromin]	-0.53	-1.95	-0.246	-0.654	-0.525	-0.65
C[C@]12CCC(=O)C=C1CC[C@@H]1[C@@H]2C(=O)C[C@]2(C)C(=O)CC[C@@H]12 [Adrenosterone]	0.667	1.59	1.61	2.01	1	0.731
O=C(NCNC(=O)NC1C(=O)NC(=O)N1CO)NC1C(=O)NC(=O)N1CO (centres undefined) [Imidurea]	-0.433	0.0233	-0.35	-0.63	-0.459	-0.511
c1ccc2c(c1)OCC(C1=NCCN1)O2 (centres undefined) [Idazoxan hydrochloride]	-0.313	0.376	-0.115	-0.982	-0.462	-0.278
CC(C)(C)NCC(O)c1cc(Cl)c(N)c(Cl)c1 (centres undefined) [Clenbuterol hydrochloride]	0.0925	0.441	-0.358	-0.387	-0.383	-0.295
Clc1ccc(C(OCCN2CCCCC2)c2ccccc2)cc1 (centres undefined) [Cloperastine hydrochloride]	3.12	1.44	1.35	-0.495	2.83	0.777
C[C@@H]1CC[C@H]2[C@@H](C)C(=O)O[C@@H]3O[C@@]4(C)CC[C@@H]1[C@]32OO4 [Artemisinin]	-0.479	0.63	-0.6	0.161	-0.503	-0.315
COc1ccc(C(=O)N2CCCC2=O)cc1 [Aniracetam]	-0.475	0.124	-0.904	-0.402	-0.562	-0.3
CCC(=O)O[C@H]1CC[C@H]2[C@@H]3CCC4=CC(=O)CC[C@]4(C)[C@H]3CC[C@]12C [Testosterone propionate]	-0.618	-0.712	-0.907	-0.813	-0.502	-0.546
C[N+]1(C)CCCC(OC(=O)C(O)(c2ccccc2)c2ccccc2)C1 (centres undefined) [Mepenzolate bromide]	-0.582	-0.861	-0.409	-0.0861	-0.481	-0.374
C[C@H](N)[C@H](O)c1ccc(O)c(O)c1 [Levonordefrin]	-0.29	-0.019	0.247	0.753	-0.427	-0.337
CN1CCC2(C)c3cc(O)ccc3N(C)C12 (single isomer, unassigned; (-)) [(-)-Eseroline fumarate salt]	-0.298	0.682	0.444	-0.261	-0.415	-0.33
O[C@@H]1CCCC[C@H]1N1CCC(c2ccccc2)CC1 [L(-)-vesamicol hydrochloride]	-0.173	1.21	0.21	0.285	-0.268	-0.0101
